Source: PubChem BioAssay
TTR transcr act – TTR transcription activators in neuroblastoma reporter cells, primary screen, cell-based, luminescence, SH-SY5Y, TTR promoter Gaussia luciferase | 100% = recombinant luciferase protein wells | activation, % at 16.7 µM | 1.3% of 92,000 active;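 active = activation above the mean of all tested compounds plus 3 SD, cut at about 9.5% in these data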;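 also: cells exposed to compounds for one day before reading; 0% = median of all test compound wells on the plate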
HuH7 TTR inh – TTR promoter reporter inhibitors in hepatoma cells, counter-screen for TTR transcription activator project, cell-based, luminescence, HuH7 hepatoma; shares compounds with TTR transcr act; inhibition, % at 16.7 µM; HuH7 TTR promoter-Gaussia luciferase reporter; 4% of 1,100 active;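 active = average inhibition above the solvent-only control wells' mean plus 3 SD, cut at about 15% in these data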;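 also: 0% = cells with DMSO only and 100% = cells with inhibitor control FD; inhibitors lower well luminescence so higher value means more inhibition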
TTR act confirm – TTR transcription activators, retest, confirmation, cell-based, luminescence, SH-SY5Y, triplicate | shares compounds with TTR transcr act | SHSY5Y TTR promoter Gaussia luciferase; 100% = purified Lucia enzyme wells, no cells | activation, % at 16.7 µM | 1,100 tested, under 10 active | AID 1117280, 2014;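 active = mean activation above a set limit taken from the earlier primary screen, cut at about 11% in these data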;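 also: 0% = DMSO-treated cells and 100% = recombinant Lucia luciferase without cells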
* hit, by the source's call. The entries come from a sample that favours hits as a whole.

Screening COC(=O)[C@]12C[C@H](CC(=O)NCCCCc3ccccc3)C(=O)N(Cc3ccco3)C1=C[C@H](C1CCCC1)O[C@@H]2C returned TTR transcr act 2.
CC(C)(C)NC(=O)[C@@H](c1cccnc1)N(C(=O)c1ccco1)c1ccc(C(C)(C)C)cc1 was read as TTR transcr act 5.
`CN(Cc1ccccc1)C(=O)OCc1cn(Cc2ccccc2Cl)nn1` gave TTR transcr act -2.
C=CC[C@H](CC(=O)NCCO)C(=O)NCCOC(=O)[C@@H](CC=C)CC(=O)OC(C)(C)C was read as TTR transcr act 13*, HuH7 TTR inh -8 and TTR act confirm 1.
For O=C(NCc1csc2ccccc12)Nc1cc(Cl)cc(Cl)c1 the results were TTR transcr act 1.
CCc1ccc(CCNC(=O)OC2CC3CC2[C@H]2CCCCN2[C@H]3Cc2ccccc2)cc1 (stereo partly drawn) was read as TTR transcr act 0.
`COc1cc(NC(=O)c2ccccc2OCc2ccccc2)cc(OC)c1OC` gave TTR transcr act -1.
`COc1cccc(C(=O)NOCc2ccc(C)cc2)c1OC` gave TTR transcr act 9.7*, HuH7 TTR inh -7 and TTR act confirm -1.
`O=C(NCCc1ccccc1)OCc1cn(-c2cccc(Cl)c2)nn1` gave TTR transcr act 2.
Screening Cc1cc(C)c(OCCNCc2ccccc2)c(C)c1 returned TTR transcr act 13*, HuH7 TTR inh -11 and TTR act confirm 1.
`O=S1(=O)c2c(cccc2N2CC[C@H](O)C2)O[C@H]2CCN1C2` gave TTR transcr act 1.
`OCCNc1c2ccccc2nc2ccccc12` gave TTR transcr act 16*, HuH7 TTR inh -48 and TTR act confirm 15*.
Brc1ccc(-c2csc(N3CCNCC3)n2)cc1 was read as TTR transcr act 1.
`Cc1ccc(N2C(=O)C3CCCN3C2=S)cc1C` (stereo not drawn) gave TTR transcr act 20*, HuH7 TTR inh -9 and TTR act confirm 0.
`O=C(c1ccccc1)c1ccc(OCCn2cnc3ccccc3c2=O)cc1` gave TTR transcr act 0.
Screening CCCCNC(=O)C1(C)CCC(=O)N1CCOC (stereo not drawn) returned TTR transcr act 13*, HuH7 TTR inh -8 and TTR act confirm -1.
O=C(NCCc1ccccc1)OCc1cn(Cc2ccccc2Cl)nn1 was read as TTR transcr act 1.
`COc1ccc2c3c([nH]c2c1)[C@]1(NCC3)C(=O)N(C)c2ccc(Cl)cc21` gave TTR transcr act 3.
Screening COc1ccccc1N(CC(=O)NCC1CCCO1)C(=O)CNS(=O)(=O)c1ccc(C)cc1 (stereo not drawn) returned TTR transcr act 13*, HuH7 TTR inh -9 and TTR act confirm 1.
COC(=O)C[C@H]1CC[C@@H]2[C@H](COc3ccc(NC(=O)c4cccc(Cl)c4)cc3C(=O)N2C)O1 was read as TTR transcr act 3.
For O=S(=O)(NCCC1CC1(Cl)Cl)c1ccccc1 (stereo not drawn) the results were TTR transcr act 0.
Screening O=C(O)c1cccc(C(=O)c2cccc3ccccc23)c1 returned TTR transcr act -1.
`O=C(O)C1(C(=O)O)CCCC1` gave TTR transcr act 2.
`O=C(NCCN1CCOCC1)c1c[nH]c2ccc(S(=O)(=O)N3CCOCC3)cc2c1=O` gave TTR transcr act 0.
Screening CCCCN1CCCCC1(C)C(=O)NCc1cccc(OC)c1 (stereo not drawn) returned TTR transcr act -2.
Screening Cc1cccc(C(=O)Nc2nccs2)c1[N+](=O)[O-] returned TTR transcr act 40*, HuH7 TTR inh -7 and TTR act confirm 0.
`COc1cccc(C(=O)NOCc2ccccc2)c1OC` gave TTR transcr act 1.
Screening S=c1[nH]nc(-c2ccccc2)n1Cc1ccccc1 returned TTR transcr act 6.
Screening C/C(=N/NC(=O)c1ccco1)c1ccc(NC(=O)c2ccc(F)cc2)cc1 returned TTR transcr act 0.
Screening CC(C)OC(=O)CC1C(=O)NCCN1C(=S)NC(=O)c1ccc(F)cc1 (stereo not drawn) returned TTR transcr act 4.
For Cc1ccc(NC(=O)CSCC(=O)N(C)CC(=O)Nc2cccc(F)c2)cc1 the results were TTR transcr act -1.
Screening CCN(CC(=O)NCc1ccccn1)S(=O)(=O)c1cc(Cl)ccc1Cl returned TTR transcr act 0.
